# Measurements: the supplement of paper PMC8728848
# This is one part of a sample in which the strongest signals are shown more often than they occur.
# B1: CBP21 (Serratia marcescens), O83009 (protein)
# chain: MNKTSRTLLSLGLLSAAMFGVSQQANAHGYVESPASRAYQCKLQLNTQCGSVQYEPQSVEGLKGFPQAGPADGHIASADKSTFFELDQQTPTRWNKLNLKTGPNSFTWKLTARHSTTSWRYFITKPNWDASQPLTRASFDLTPFCQFNDGGAIPAAQVTHQCNIPADRSGSHVILAVWDIADTANAFYQAIDVNLSK
# How the values were obtained:
# Experiment in all cases: glycan array binding signal (z-score within array); higher = stronger binding
# Conditions in all cases: glycan notation: IUPAC condensed, linker removed
# [1] = target: GlcNAc(a1-4)Gal(b1-3)GlcNAc
# In short: (§1)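 Glycan array data were curated from 3228 arrays in the Consortium for Functional Glycomics database and kept only where the protein sequence was available. Glycan names were converted to IUPAC-condensed notation, and columns mapping to the same glycan were averaged. The binding signal is a within-array Z-score, averaged across arrays of the same protein sequence at different concentrations or buffers and across linkers. Negative Z-scores can be read as non-binding.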
# [2] = target: GlcNAc(b1-2)[GlcNAc(b1-4)]Man(a1-3)[GlcNAc(b1-2)Man(a1-6)]Man(b1-4)GlcNAc(b1-4)GlcNAc
# In short: as §1
# [3] = target: GlcNAc(b1-3)Gal(b1-3)GalNAc
# In short: as §1
# [4] = target: GlcNAc(b1-3)Gal(b1-4)GlcNAc(b1-3)Gal(b1-4)GlcNAc(b1-2)Man(a1-3)[GlcNAc(b1-3)Gal(b1-4)GlcNAc(b1-3)Gal(b1-4)GlcNAc(b1-2)Man(a1-6)]Man(b1-4)GlcNAc(b1-4)[Fuc(a1-6)]GlcNAc
# In short: as §1
# [5] = target: GlcNAc(b1-3)Gal(b1-4)GlcNAc(b1-6)[Gal(b1-3)]GalNAc
# In short: as §1
# [6] = target: GlcNAc(b1-3)Gal(b1-4)GlcNAc(b1-6)[GlcNAc(b1-3)]Gal(b1-4)GlcNAc
# In short: as §1
# [7] = target: GlcNAc(b1-4)Gal(b1-4)GlcNAc
# In short: as §1
# [8] = target: GlcNAc(b1-4)GlcNAc(b1-4)GlcNAc(b1-4)GlcNAc(b1-4)GlcNAc
# In short: as §1
# GlcNAc(b1-6)GalNAc = target: GlcNAc(b1-6)GalNAc
# In short: as §1
# Kdn(a2-3)Gal(b1-4)GlcNAc = target: Kdn(a2-3)Gal(b1-4)GlcNAc
# In short: as §1
# [9] = target: Man(a1-2)Man(a1-2)Man(a1-3)Man
# In short: as §1
# [10] = target: Man(a1-2)Man(a1-3)[Man(a1-2)Man(a1-6)]Man(a1-6)[Man(a1-2)Man(a1-2)Man(a1-3)]Man(b1-4)GlcNAc(b1-4)GlcNAc
# In short: as §1
# [11] = target: Man(a1-2)Man(a1-6)[Man(a1-3)]Man(a1-6)[Man(a1-2)Man(a1-2)Man(a1-3)]Man(b1-4)GlcNAc(b1-4)GlcNAc
# In short: as §1
# [12] = target: Neu5Ac(a2-3)Gal(b1-3)GalNAc(b1-3)Gal(a1-4)Gal(b1-4)Glc
# In short: as §1
# [13] = target: Neu5Ac(a2-3)Gal(b1-3)GlcNAc(b1-6)GalNAc
# In short: as §1
# [14] = target: Neu5Ac(a2-3)Gal(b1-3)GlcNAc6S
# In short: as §1
# [15] = target: Neu5Ac(a2-3)Gal(b1-4)GlcNAc(b1-3)Gal
# In short: as §1
# [16] = target: Neu5Ac(a2-3)Gal(b1-4)[Fuc(a1-3)]GlcNAc(b1-2)Man
# In short: as §1
# [17] = target: Neu5Ac(a2-3)Gal(b1-4)[Fuc(a1-3)]GlcNAc(b1-6)[Neu5Ac(a2-3)Gal(b1-3)]GalNAc
# In short: as §1
# Neu5Ac(a2-3)GalNAc = target: Neu5Ac(a2-3)GalNAc
# In short: as §1
# Neu5Ac(a2-6)Gal = target: Neu5Ac(a2-6)Gal
# In short: as §1
# [18] = target: Neu5Ac(a2-6)Gal(b1-4)GlcNAc(b1-2)[Neu5Ac(a2-6)Gal(b1-4)GlcNAc(b1-6)]Man(a1-6)[Neu5Ac(a2-6)Gal(b1-4)GlcNAc(b1-2)Man(a1-3)][GlcNAc(b1-4)]Man(b1-4)GlcNAc(b1-4)GlcNAc
# In short: as §1
# [19] = target: Neu5Ac(a2-6)Gal(b1-4)GlcNAc(b1-3)Gal(b1-4)GlcNAc(b1-2)Man(a1-3)[Neu5Ac(a2-6)Gal(b1-4)GlcNAc(b1-3)Gal(b1-4)GlcNAc(b1-2)Man(a1-6)]GalNAc
# In short: as §1
# [20] = target: Neu5Ac(a2-8)Neu5Ac(a2-3)Gal(b1-3)GalNAc(b1-4)[Neu5Ac(a2-3)]Gal(b1-4)Glc
# In short: as §1
# [21] = target: Neu5Ac(a2-8)Neu5Ac(a2-3)Gal(b1-3)GalNAc(b1-4)[Neu5Ac(a2-8)Neu5Ac(a2-3)]Gal(b1-4)Glc
# In short: as §1
# [22] = target: Neu5Gc(a2-6)Gal(b1-4)GlcNAc
# In short: as §1
# [23] = target: Neu5Gc(a2-8)Neu5Gc(a2-3)Gal(b1-4)GlcNAc
# In short: as §1
# [24] = target: Neu5Gc(a2-8)Neu5Gc(a2-3)Gal(b1-4)GlcNAc(b1-3)Gal(b1-4)GlcNAc
# In short: as §1
# [25] = target: Neu5Gc(a2-8)Neu5Gc(a2-6)Gal(b1-4)GlcNAc
# In short: as §1
binder,measurement,setting,value
B1,glycan array binding signal (z-score),[1],0.503
same,glycan array binding signal (z-score),[2],-0.435
same,glycan array binding signal (z-score),[3],0.04
same,glycan array binding signal (z-score),[4],3.08
same,glycan array binding signal (z-score),[5],-0.256
same,glycan array binding signal (z-score),[6],-1.31
same,glycan array binding signal (z-score),[7],0.145
same,glycan array binding signal (z-score),[8],0.729
same,glycan array binding signal (z-score),GlcNAc(b1-6)GalNAc,-0.697
same,glycan array binding signal (z-score),Kdn(a2-3)Gal(b1-4)GlcNAc,-0.42
same,glycan array binding signal (z-score),[9],-0.437
same,glycan array binding signal (z-score),[10],2.53
same,glycan array binding signal (z-score),[11],0.074
same,glycan array binding signal (z-score),[12],1.24
same,glycan array binding signal (z-score),[13],0.458
same,glycan array binding signal (z-score),[14],-0.561
same,glycan array binding signal (z-score),[15],-0.019
same,glycan array binding signal (z-score),[16],-1.42
same,glycan array binding signal (z-score),[17],-0.314
same,glycan array binding signal (z-score),Neu5Ac(a2-3)GalNAc,-0.582
same,glycan array binding signal (z-score),Neu5Ac(a2-6)Gal,0.109
same,glycan array binding signal (z-score),[18],0.063
same,glycan array binding signal (z-score),[19],2.96
same,glycan array binding signal (z-score),[20],4
same,glycan array binding signal (z-score),[21],0.155
same,glycan array binding signal (z-score),[22],0.755
same,glycan array binding signal (z-score),[23],-0.788
same,glycan array binding signal (z-score),[24],0.62
same,glycan array binding signal (z-score),[25],0.37
